Reference: ChEMBL document CHEMBL4513216, “Probing the Open Global Health Chemical Diversity Library for Multistage-Active Starting Points for Next-Generation Antimalarials” (ACS Infect Dis, 2020)
The whole screen tested about 68,000 compounds, of which about 2,700 (4%) showed an effect of 50% or more. For the sample, strong results were picked, then their nearest neighbours and some compounds at random.

test system: Plasmodium berghei; test: Screen against P. berghei liver stage (PbLuc), transformed with Luciferase, at 2uM; assay type: functional, HepG2; details: tested at 2 uM

Point of comparison: `Cc1cc(CN(C)C(=O)C(c2cccnc2)N2CCOCC2)n[nH]1` (stereo unspecified), INHIBITION 39.92%. Against it:
- Cc1ccc(CN2CCn3c(CNC(=O)c4cccn4C)cnc3C2)s1 — lower, -40.86%
- COc1cccc(CN2CCC3(COCc4cnc(N(C)C)nc43)C2)c1 (stereo unspecified) — lower, 23.93%
- CSCc1cccc(S(=O)(=O)NCCCn2ccnc2)c1 — lower, 16.48%
- c1cnn(CC2CN(c3ncnc4ccsc34)CCO2)c1 (stereo unspecified) — lower, 32.39%
- Cc1cc(F)ccc1C(=O)N1C[C@@H]2COC[C@]2(CN(C)C)C1 — lower, 25.58%
- O=C(C1=CCCC1)N1C[C@@H]2COC[C@]2(COCC2CC2)C1 — lower, 24.23%
- COC[C@]12COC[C@H]1CN(C(=O)C1CC(F)(F)C1)C2 — lower, -22.65%
- Cc1cc(F)ccc1C(=O)N1C[C@@H]2COC[C@]2(COCC2CC2)C1 — higher, 65.38%
- O=C(c1ccnnc1)N1C[C@@H]2COC[C@]2(COCC2CC2)C1 — lower, -57.61%
- COC[C@]12COC[C@H]1CN(C(=O)c1ccc(F)cc1C)C2 — higher, 57.85%
- CCOc1c(F)cccc1C(=O)N(c1cccnc1)C(C)C — lower, -56.64%
- CC1(C)CN(C(=O)c2ccc3nncn3c2)CCS1 — lower, -17.04%
- Cc1nccn1-c1cccc(N2CCC(OCC3CCCCO3)CC2)n1 (stereo unspecified) — lower, -16.7%
- COc1ccc(OC)c2c(C)cc(N(C)Cc3cc(C)on3)nc12 — lower, 38.87%
- Cc1cccc(CN2CC3(CCN(C4CCOC4)CC3)OCC2=O)n1 (stereo unspecified) — lower, 15.98%
- COc1c(CNCc2ccc(C(=O)N3CCCC3)cc2)c(C)nn1C — lower, -36.39%
- O=C(CN1CCCC(c2ncc[nH]2)C1)NCC(F)(F)F (stereo unspecified) — higher, 51.23%
- O=C(CCC(F)(F)F)N1CCCC(c2ncc[nH]2)C1 (stereo unspecified) — lower, -1.64%
- O=C(CN1CCCC(c2ncc[nH]2)C1)NCCCN1CCCCCC1=O (stereo unspecified) — lower, -21.61%
- CC(=O)NS(=O)(=O)c1ccc(F)c(C(F)(F)F)c1 — lower, -38.34%
- CS(=O)(=O)CCC(=O)N1CCC2(CCCN(C3CCOCC3)C2=O)C1 (stereo unspecified) — lower, -11.19%
- O=C(O)c1cc(S(=O)(=O)Nc2cccc3c2OCCO3)c(Cl)cc1F — lower, -47.76%
- CCOc1ccc(C(F)(F)F)cc1NC(=O)N1CCC(C(N)=O)CC1 — lower, -3.17%
- CCc1n[nH]c(NC(=O)c2ccc(Cl)cn2)c1Br — lower, -3.87%
- CN1CCN(Cc2cn3c(n2)CN(Cc2ccncc2)CC3)CC1 — higher, 51.26%
- CN1CCN(Cc2cn3c(n2)CN(Cc2cccnc2)CC3)CC1 — lower, -59.73%
- Cc1ccc(CN2CCn3cc(CN4CCN(C)CC4)nc3C2)cc1 — lower, 18.32%
- c1c(CN2CCCC2)nc2n1CCN(CC1CC1)C2 — lower, -33.57%
- CN1CCN(Cc2cn3c(n2)CN(CC2CC2)CC3)CC1 — higher, 70.17%
- c1c(CN2CCCCC2)nc2n1CCN(CC1CC1)C2 — lower, 7.13%
- CCCS(=O)(=O)NC(C)C(=O)NCc1ccc(N2CCCC2)nc1 (stereo unspecified) — lower, -5.15%
- O=C(c1cc[nH]n1)N1CCC2(CC1)CC(Oc1cccnc1)CO2 (stereo unspecified) — lower, -0.83%
- O=C(CSc1ccccc1F)NS(=O)(=O)c1ccc2c(c1)OCCO2 — lower, 12.81%
- O=C(CCCOc1ccccc1F)Nc1cc[nH]n1 — lower, -9.47%
- CC(NC(=O)COc1nc(C(C)(C)C)no1)c1ccco1 (stereo unspecified) — lower, 1.22%
- Cn1cc(C2CCCN2C(=O)CS(=O)(=O)C2CCCC2)cn1 (stereo unspecified) — lower, -0.06%
- CC(=O)N1CCC2(CC1)CN(CC1CC1)c1ccc(F)cc12 — lower, -18.44%
- Cc1ccc2c(c1)C1(CCN(C(N)=O)CC1)CN2C(=O)N(C)C — lower, -22.42%
- Cc1ccc2c(c1)C1(CCN(C(N)=O)CC1)CN2CC1CC1 — higher, 52.12%
- CC(C(=O)Nc1nccs1)N1CCc2nn(C)c(=O)cc2C1 (stereo unspecified) — lower, 16.82%
- Cn1c(CN2CCCC2)nnc1C1CCCN(C(=O)C2CCOCC2)C1 (stereo unspecified) — lower, -19.54%
- CCCc1cc(N2CCCC2Cn2nc(C)nc2C)n2ncnc2n1 (stereo unspecified) — lower, 19.39%
- CCn1nc(C)c2ncnc(N3CCCC(C)C3)c21 (stereo unspecified) — higher, 73.48%
- CCN(CC)c1ncnc2c(C)nn(CC)c12 — lower, -25.59%
- CCCc1nc(N2CCCC(C)C2)c2c(n1)c(C)nn2CC (stereo unspecified) — lower, 15.58%
- CS(=O)(=O)NCC1CCCN(c2ccc(C#N)cn2)C1 (stereo unspecified) — lower, -0.3%
- N#Cc1cccnc1N1CCCN(C(=O)CCn2cccn2)CC1 — higher, 41.76%
- O=S(=O)(c1ccc2c(c1)OCCO2)N1CCC(OCc2ccccn2)C1 (stereo unspecified) — lower, -26.14%
- O=S(=O)(c1ccc2c(c1)OCCO2)N1CCc2ccccc2C1 — higher, 50.57%
- O=c1ccc2c([nH]1)CCN(S(=O)(=O)c1ccc3c(c1)OCCO3)C2 — lower, 14.45%
- COc1ccc(C(C)NC(=O)NCCCn2cncn2)cc1F (stereo unspecified) — lower, -40.52%
- CC(NC(=O)CSCC(N)=O)c1ccc(Oc2ccccc2)cc1 (stereo unspecified) — lower, 29.97%
- CCS(=O)(=O)CC(=O)NC(C)c1ccccc1Oc1ccccc1 (stereo unspecified) — lower, -28.15%
- CC(NC(=O)CSCC(N)=O)c1ccccc1Oc1ccccc1 (stereo unspecified) — higher, 51.7%
- Cc1ccc(CN2CCCC23CCN(S(=O)(=O)c2ccccc2)C3)o1 (stereo unspecified) — lower, -30.74%
- Cc1ncc(CN(Cc2ccccn2)Cc2ccccc2Cl)n1C — lower, -6.19%
- CC(=O)N1CC2(CCNCC2)c2cc(Cl)ccc21 — higher, 62.25%
- COC(=O)N1CC2(CCNCC2)c2cc(Cl)ccc21 — lower, 22.71%
- NC(=O)N1CC2(CCNCC2)c2cc(Cl)ccc21 — lower, 6.12%
- O=c1cc(C2CCNCC2)nc(CCc2ccccn2)[nH]1 — lower, 15.92%
- O=C(Cc1csc(-c2ccoc2)n1)NCCCN1CCCCC1 — lower, 6.85%
- O=C(Cc1csc(-c2ccoc2)n1)NCCC(=O)N1CCCCC1 — higher, 45.56%
- CC1CCCN(CCCNC(=O)Cc2csc(-c3ccoc3)n2)C1 (stereo unspecified) — higher, 50.61%
- COCC(=O)N1CCC(C(=O)Nc2ccc(C(C)=O)cc2)CC1 — lower, 10.64%
- CCC(C)NC(=O)Nc1cccc(OCCCC#N)c1 (stereo unspecified) — lower, 12.39%
- O=C(c1ccco1)N1CC[C@@H]2O[C@H](COCCN3CCCC3)CC[C@@H]21 — lower, 15.88%
- c1cncc(-c2ccnn2CN2CCOCC2)c1 — lower, -31.15%
- CC(C)(C)CCN1CCN(Cn2nccc2-c2cccnc2)CC1 — lower, -15.83%
- CC(C)(C)C(=O)N1CCN(Cn2nccc2-c2cccnc2)CC1 — higher, 53%
- CC(=O)NCCNC(=O)C1(Oc2cccnc2C)CCNCC1 — higher, 53.19%
- Cc1ncccc1OC1(C(=O)NCCc2ccccn2)CCNCC1 — lower, 17.94%
- Cc1ncccc1OC1(C(=O)NCCNc2ccccc2)CCNCC1 — lower, -25.28%
- Cc1cnn(C2CN(CC(O)COc3ccc(C#N)cc3)C2)c1 (stereo unspecified) — lower, -2.84%
- Cc1n[nH]c(C)c1CCN(C)C(=O)C(c1cccnc1)N1CCOCC1 (stereo unspecified) — higher, 51.31%
- Cc1ncsc1CCN(C)C(=O)C(c1cccnc1)N1CCOCC1 (stereo unspecified) — lower, -13.13%
- O=C(N1CCCCC1)N1CCN(c2ccc(Cl)nn2)C(=O)C1 — lower, 34.52%
- COc1cc(N2C[C@H]3CN(Cc4ccccn4)C[C@H]3C2)ncn1 — lower, -37.2%
- CC(NC(=O)N1CCc2sccc2C1)c1nncn1C (stereo unspecified) — higher, 64.21%
- Cc1cccc(N2CCN(C(=O)NC(C)c3nncn3C)CC2)c1 (stereo unspecified) — higher, 48.64%
- COc1cc2c(cc1OC)CN(C(=O)NC(C)c1nncn1C)CC2 (stereo unspecified) — lower, -23.92%
- CC(NC(=O)N1CCc2ccccc2C1)c1nncn1C (stereo unspecified) — lower, -56.96%
- CC(NC(=O)N1CCN(c2ccccc2)CC1)c1nncn1C (stereo unspecified) — higher, 50.72%
- COc1ccc(N2CCN(C(=O)NC(C)c3nncn3C)CC2)cc1 (stereo unspecified) — lower, -11.34%
- Cc1ncccc1CNC(CCO)C1CCCCC1 (stereo unspecified) — lower, -16.72%
- O=C(CN1CCNC1=O)NCc1ccc2sccc2c1 — lower, -18.57%
- Cc1nnc(C2Cc3ccccc3CN2Cc2ncc(Cl)n2C)o1 (stereo unspecified) — lower, 27.59%
- COCc1cncc2c1CCN(C(=O)c1ccoc1C)C2 — lower, 34.02%
- Cc1cc(CN(C)c2nc(-c3ccco3)nc3c2CCN(C)CC3)on1 — higher, 67.05%
- Cc1noc(CN(C)c2nc(-c3ccco3)nc3c2CCN(C)CC3)n1 — lower, 18.14%
- Cc1nonc1CN(C)c1nc(-c2ccco2)nc2c1CCN(C)CC2 — lower, 38.91%
- CNc1nc(C(=O)N2CCn3nc(C(=O)OC)cc3C2)cs1 — lower, -0.15%
- COCc1c(C(=O)N2CCCC(C(=O)c3ccccc3)C2)noc1C (stereo unspecified) — lower, 10.1%
- O=S1(=O)CCN2C(=N1)Oc1ccc(Cl)cc12 — lower, 22.96%
- CN(CCc1ccccn1)C(=O)c1cccs1 — lower, 24.64%
- CN(Cc1ccoc1)C(=O)C1CC(=O)N(Cc2ccncc2)C1 (stereo unspecified) — lower, 10.91%
- CN(Cc1ccon1)C(=O)C1CC(=O)N(Cc2ccncc2)C1 (stereo unspecified) — lower, 15.96%
- CN(Cc1cnc(N)nc1)C(=O)C1CC(=O)N(Cc2ccncc2)C1 (stereo unspecified) — higher, 59.8%
- CC(C)c1nnc2n1CCN(Cc1nc3c(F)cccc3[nH]1)C2 — higher, 45.4%
- Cc1oc(-c2ccsc2)nc1CN1CCCC(c2ccnn2C)C1 (stereo unspecified) — lower, 13.88%
- Cc1oc(-c2ccsc2)nc1CN1CC[C@@H]2CCCC[C@H]2C1 — higher, 54.49%
- Cc1ncc2c(n1)CN(Cc1nc(-c3ccsc3)oc1C)CC2 — lower, 31.05%
- CN(C)Cc1nc2c(o1)CN(S(=O)(=O)c1cccs1)C2 — lower, -0.45%
- Cn1nc(C(=O)N2CCOCC2)cc1C(=O)Nc1ncc(Cl)cc1Cl — lower, -47.52%
- Cn1nc(C(=O)N2CCOCC2)cc1C(=O)Nc1c(Cl)cccc1Cl — lower, 13.45%
- Cn1nc(C(=O)N2CCOCC2)cc1C(=O)Nc1ccc(Cl)cc1Cl — higher, 61.02%
